High-throughput results from PubChem BioAssay.
Only some compounds are listed: those with a hit (about 1.1% of all), similar ones and a draw of the others.
MOR-DOR ag-1: agonists of human mu-delta opioid receptor heterodimerization; P35372+P41143; cells, OPRM1-OPRD1 heterodimerization, luminescence; activation, % at 9.3 µM; hit rate 0.3% among 340,000; AID 504326
HTR5A ag: counter-screen for OPRM1-OPRD1 agonists: human HTR5A agonism; HTR5A agonist assay, luminescence, cell-based; hit rate 0.61% among 340,000; activation, % at 9.3 µM; P47898; in the data active = activation mostly above about 9.5%, no sharp cut-off; inactive = mostly below about 7.6%
Target sequence (P47898 whole entry, looked up): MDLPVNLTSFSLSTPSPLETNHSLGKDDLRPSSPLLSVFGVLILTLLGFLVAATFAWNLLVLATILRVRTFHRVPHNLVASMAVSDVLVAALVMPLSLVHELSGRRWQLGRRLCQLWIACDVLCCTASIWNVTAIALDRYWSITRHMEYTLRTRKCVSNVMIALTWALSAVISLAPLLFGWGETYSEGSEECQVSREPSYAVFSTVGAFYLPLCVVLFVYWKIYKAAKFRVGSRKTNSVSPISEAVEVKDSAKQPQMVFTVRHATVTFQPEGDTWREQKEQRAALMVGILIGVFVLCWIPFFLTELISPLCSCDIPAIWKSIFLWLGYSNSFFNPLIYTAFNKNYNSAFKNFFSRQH
OPRM1-OPRD1 inv: inverse agonists of human mu-delta opioid receptor heterodimerization | hit rate 0.21% among 340,000 | P35372+P41143 | inhibition, % at 9.3 µM | AID 504357 | cell-based MOR-DOR heterodimer luminescence, inverse agonism; in the data active = inhibition above about 22%, passing the limit was not always enough
HTR5A inv ctr: HTR5A inverse agonism, opioid heterodimer counter-screen. P47898. HTR5A cell line, luminescence. inhibition, % at 9.3 µM. hit rate 0.083% among 340,000; in the data active = inhibition mostly above about 23%, no sharp cut-off; inactive = mostly below about 18%
MOR-DOR ag-2: promotes OPRM1-OPRD1 heterodimerization in HTR5A counter-screen | shares compounds with HTR5A ag | U2OS counter-screen cells, complementation luminescence, 3 h | activation, % at 9.3 µM | hit rate 13% among 800
HTR5A ag confirm: confirmation of human HTR5A agonists | shares compounds with HTR5A ag | HTR5A agonist cell assay, luminescence | activation, % at 9.3 µM | hit rate 17% among 800 | AID 504915; in the data active = activation above about 17%
Large screens that a line does not name were inactive (follow-up assays come after a bar, where shown). Rule as the data show it, unless noted: active = activation above about 18%; inactive = the rest.

C/C(=N\NC(=O)CNc1ccccc1)c1ccccc1	HTR5A ag 18.0 | MOR-DOR ag-2 inactive | HTR5A ag confirm inactive
CCC(=O)c1ccc(OCC(O)CNC(C)c2ccccc2)cc1 (configuration not stated)	none
CCOC(=O)c1ccc(NS(=O)(=O)c2cc(-c3nnnn3CC)ccc2OC)cc1	HTR5A ag 15.7 | MOR-DOR ag-2 19.6 | HTR5A ag confirm inactive
Cc1cc(=O)[nH]c(N/N=C/c2c[nH]c3ccccc23)n1	HTR5A ag 23.6 | MOR-DOR ag-2 inactive | HTR5A ag confirm 46.1
CC(C)C(C(=O)OCC(=O)c1ccc2c(c1)NC(=O)CO2)N1C(=O)c2ccccc2C1=O (configuration not stated)	none
Cc1ccc(NC(=O)C2C3/C=C\CCCCC32)cc1C (configuration not stated)	HTR5A ag 20 | MOR-DOR ag-2 inactive | HTR5A ag confirm inactive
COc1cc2nc(N(CCCN(C)C)C(=O)c3ccc(S(=O)(=O)N4CCc5ccccc5C4)cc3)sc2cc1OC	none
CC(=O)Nc1ccc(C2(c3ccc(NC(C)=O)cc3)C(=O)Nc3ccccc32)cc1	none
Cc1ccc(NC(=O)c2ccc(CNS(=O)(=O)c3cccc(C(F)(F)F)c3)cc2)cc1	none
Cc1cc(C)c(C)c(S(=O)(=O)N2CCN(C)CC2)c1C	none
C=C1CCc2c([nH]c3ccc(OCC(C)C)cc23)C1=O	HTR5A ag 22 | MOR-DOR ag-2 inactive | HTR5A ag confirm inactive
CCC(=O)NCCn1c(C)cc2ccccc21	none
CCN(CC)CCCNC(=S)N1CCN(c2nc3ccccc3n2CC)CC1	HTR5A ag 19 | MOR-DOR ag-2 inactive | HTR5A ag confirm 46
CCOc1ccc(C(CC(=O)O)NC(=O)C23CC4CC(CC(C4)C2)C3)cc1 (configuration not stated)	none
CCN(CC)CCCNc1ccc(-c2nnc(-c3ccc(OCC(C)C)cc3)o2)cn1	HTR5A ag 18 | MOR-DOR ag-2 inactive | HTR5A ag confirm inactive
O=C(COc1ccccc1)Nc1ccc(-c2nnc(-c3ccco3)o2)cc1	HTR5A ag 15.7 | MOR-DOR ag-2 inactive | HTR5A ag confirm inactive
CCO[C@@H]1OC(C(=O)N2CCN(Cc3ccccc3)CC2)=C[C@H](c2ccc(C(F)(F)F)cc2)[C@H]1CCCO	none
C(=N\Nc1nc2ccccc2[nH]1)/c1c[nH]c2ccccc12	none
COc1ccc(N2CCN(C(=O)CSc3nnc(NC(=O)C4CC4)s3)CC2)cc1	none
O=C(/C=C/c1cccc(F)c1)OCC(=O)N1CCc2ccccc21	HTR5A ag 18 | MOR-DOR ag-2 inactive | HTR5A ag confirm inactive
O=C(Nc1ncn[nH]1)C(F)(F)C(F)F	none
COc1ccc(N2C(=O)CCC(C(=O)O)C2c2ccc(F)cc2)cc1 (configuration not stated)	HTR5A ag 16.5 | MOR-DOR ag-2 inactive | HTR5A ag confirm inactive
Cc1ccc(C(=O)CC2(O)C(=O)N(C)c3ccc(Br)cc32)c(C)c1 (configuration not stated)	none
O=C(C[C@@H]1C/C=C/CC[C@@H](Cc2ccc(F)cc2)C(=O)OC[C@H](Cc2ccccc2)NC1=O)N[C@H](CO)Cc1ccccc1	none
CN(CCC1CCCCO1)C(=O)CCc1nnc(Cc2c[nH]c3ccccc23)o1 (configuration not stated)	none
C=CCN(C/C(=N\O)c1sc(C(=O)OCC)nc1C)c1cccc(Br)c1	HTR5A ag 21.8 | MOR-DOR ag-2 inactive | HTR5A ag confirm inactive
O=C1C(=O)N(CCN2CCOCC2)C(c2ccccc2)/C1=C(\O)c1ccc2c(c1)OCCO2 (configuration not stated)	none
CCCCCCCCCCOC(=O)Cn1c(COc2ccccc2OC)[n+](C)c2ccccc21	HTR5A ag 14 | MOR-DOR ag-2 37 | HTR5A ag confirm inactive
CC(C)N1CCc2c(sc(NC(=O)c3ccc4ccccc4c3)c2C(N)=O)C1	HTR5A ag 18.3 | MOR-DOR ag-2 inactive | HTR5A ag confirm 18.4
Cc1ccccc1C(=O)NCc1nnc(SCC(=O)N2CCN(c3ccccc3)CC2)n1C	none
CCOC(=O)C(=O)N(CC)C1CCS(=O)(=O)C1 (configuration not stated)	none
CN(C)c1ccc(NC(=S)N2CCN(c3ncc(C(F)(F)F)cc3Cl)CC2)cc1	HTR5A ag 15.8 | MOR-DOR ag-2 inactive | HTR5A ag confirm inactive
CCn1c(=NC(=O)c2ccco2)sc2cccc(F)c21	HTR5A ag 20 | MOR-DOR ag-2 inactive | HTR5A ag confirm inactive
O=C(Nc1ccc(N2CCN(Cc3ccccc3F)CC2)cc1)c1ccc([N+](=O)[O-])o1	HTR5A ag 25.1 | MOR-DOR ag-2 inactive | HTR5A ag confirm inactive
CCOc1ccc(N2C(=O)CC(NCCc3c[nH]c4ccccc34)C2=O)cc1 (configuration not stated)	HTR5A ag 71.3 | MOR-DOR ag-2 inactive | HTR5A ag confirm inactive
CCC(C)c1ccc(O)c(NC(=O)c2cccnc2)c1 (configuration not stated)	none
COC(=O)CC(C(=O)Nc1cc(C(=O)OC)cc(C(=O)OC)c1)N1CCN(C)CC1 (configuration not stated)	none
COc1ccc(C2Nc3ccccc3C(=O)N2Cc2ccco2)cc1CN1C(=O)c2ccccc2C1=O (configuration not stated)	none
COc1ccc(C(=O)NCc2c(C)nn(Cc3ccccc3)c2C)cc1S(=O)(=O)N1CCOCC1	HTR5A ag 16.6 | MOR-DOR ag-2 inactive | HTR5A ag confirm inactive
Cc1cc(SCC(=O)OCC(=O)N2CCCC2=O)c(C)cc1Br	none
COc1ccc(NC(=S)NCCc2c[nH]c3ccc(OC)cc23)c(OC)c1	HTR5A ag 15.7 | MOR-DOR ag-2 inactive | HTR5A ag confirm inactive
O=C(Cn1cnc2c(nnn2-c2ccccc2)c1=O)N1CCOCC1	HTR5A ag 28 | MOR-DOR ag-2 inactive | HTR5A ag confirm inactive
COC(=O)c1ccc(-c2cc(C(=O)O)c3cc4c(cc3n2)OCCO4)cc1	HTR5A ag 17 | MOR-DOR ag-2 inactive | HTR5A ag confirm inactive
CCCc1cc(-c2nc(N)ncc2-c2ccc3c(c2)OCCCO3)c(O)cc1OC	none
O=C(c1ccc(Cl)c(S(=O)(=O)N2CCOCC2)c1)N1CCN(c2ccccn2)CC1	none
CC(=O)CCc1ccc(OCCCOc2cccc3cccnc23)cc1	HTR5A ag 23 | MOR-DOR ag-2 inactive | HTR5A ag confirm inactive
C/C(CC(=O)Nc1ccc(N(C)C)cc1)=N\NC(=O)c1ccccn1	none
COCCOC(=O)C1=C(C)OC(N)=C(C#N)C1c1cc2cccc(C)c2nc1Cl (configuration not stated)	none
COc1ccc(C)cc1NC(=O)CSc1nnc(-c2ccc(Br)cc2)o1	HTR5A ag 22 | MOR-DOR ag-2 inactive | HTR5A ag confirm inactive
O=C(NN1C(=O)c2ccccc2C1=O)C1CC2CCC1C2 (configuration not stated)	HTR5A ag 14.4 | MOR-DOR ag-2 inactive | HTR5A ag confirm inactive
CCn1c(NC(=O)c2cccc(Cn3cc(Cl)cn3)c2)nc2ccccc21	HTR5A ag 19.7 | MOR-DOR ag-2 inactive | HTR5A ag confirm inactive
CC(C)[C@H](NC(=O)c1ccccc1Cl)C(=O)OCC(=O)NC(=O)NC1CCCC1	none
c1ccc(Cc2nnc(-c3ccccc3)o2)cc1	HTR5A ag 16 | MOR-DOR ag-2 inactive | HTR5A ag confirm inactive
Cc1cc(OC(=O)c2ccco2)c(Sc2ccccc2[N+](=O)[O-])c(=O)o1	none
Cc1ccc(C(=O)c2c3ccc([N+](=O)[O-])cc3[n+]([O-])n2CCCC(N)=O)cc1	HTR5A ag 17 | MOR-DOR ag-2 inactive | HTR5A ag confirm inactive
COc1cc(C(c2oc(CO)cc(=O)c2O)c2oc(CO)cc(=O)c2O)cc(OC)c1OC	none
